Data on 59 compounds can be found in PubChem BioAssay AID1259422 (The Scripps Research Institute Molecular Screening Center, 2018).

Out of some 640,000 compounds screened, about 9,300 (1.5%) were called active. No stated cut-off is given here; in the data, active means inhibition above about 32%; inactive means the rest. The full list was thinned out, with actives kept by preference.

This experiment in a line: TEAD-YAP interaction inhibition, primary screen, TEAD-YAP interaction inhibitor project, luminescence, HEK-TIYL cells (AID 1259422).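 Further: 0% = median of test compound wells and 100% = reference inhibitor wells.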 The note with it: TEAD-Gal4/YAP UAS-luciferase luminescence, at 9.12 µM, hits give high values.
`CN1C(=O)C(O)=C(c2ccccc2)S1(=O)=O`: the inhibition was 5.68% (inactive).

Regarding `CC(=O)NC1C(Oc2ccc(C)cc2C)OC(COC(C)=O)C(OC(C)=O)C1OC(C)=O` (centres undefined), the inhibition was 0.55% (inactive).

Turning to `CCOC(=O)c1sc2ncn(CC(=O)Nc3cccc(C(F)(F)F)c3)c(=O)c2c1C`, the inhibition was 0.34% (inactive). Turning to `CCOC(=O)N1CCN(C(=O)CC2C(=O)NCCN2Cc2ccccc2C)CC1` (centres undefined), the inhibition was 4.23% (inactive).

On to `CS(=O)(=O)c1cccc(S(=O)(=O)N2CCCc3ccccc32)c1`, for which the inhibition is 3.88% (inactive). For `CCOc1ccc(-c2cc(C(=O)N/N=C\c3ccccc3O)[nH]n2)cc1OC`, the inhibition is 1.39% (inactive). Under `COc1ccccc1NC1=NC(c2ccc(Cl)cc2)N=C(N)N1` (centres undefined) stands 40.4% (active). `Cc1cc(C(=O)N2CCOCC2)c2ccccc2n1`: the inhibition is 6.26% (inactive).

On to `CCCCOc1ccccc1C1C(C(=O)OCCOCC)=C(C)NC2=C1C(=O)CC(C)(C)C2` (centres undefined), for which the inhibition was -1.41% (inactive). With `COc1cccc(N2C(=O)C3C4C=CC(C5CC45)C3C2=O)c1` (centres undefined), the inhibition is -3.66% (inactive). Under `CC(=O)Oc1ccc2occ(C(=O)c3ccc(C)cc3)c2c1` stands 41% (active).

As for `CC(C)(C)NC(=O)c1cccc(S(=O)(=O)N2CCN(c3ccc(F)cc3)CC2)c1`, the inhibition was 3.68% (inactive). Consider `O=C(O)CCn1c(-c2ccccc2)csc1=Nc1ccccc1`, for which the inhibition was -48.6% (inactive). Under `COc1ccc(OC(C)C(=O)Nc2cccc(Br)c2)cc1` (centres undefined) stands 5.3% (inactive).

Take `CCc1ccc(-c2nc3cc(NC(=O)c4ccc(Cl)cc4)ccc3o2)cc1`: the inhibition was 7.97% (inactive). `O=c1oc2ccccc2cc1-c1cn(-c2ccccc2)c(=S)[nH]1`: the inhibition was 72.7% (active). Regarding `Cc1cccc(NC(=O)Cn2c(-c3cccs3)noc2=O)c1`, the inhibition is 33.3% (active).

Consider `COc1ccccc1-n1nnnc1S(=O)(=O)Cc1ccc(Cl)cc1`, for which the inhibition is 48.7% (active).

As for `Cc1cc(C)cc(Cn2c(NCc3ccncc3)cc(=O)n(C)c2=O)c1`, the inhibition is 33.7% (active). Under `Cc1ccc(NC(=O)Cc2cccc3ccccc23)c([N+](=O)[O-])c1` stands -15.6% (inactive); under `Cc1nc(N2CCN(c3ccccn3)CC2)c2c(C)c(C(=O)Nc3ccccc3C(F)(F)F)sc2n1`, -2.56% (inactive). Turning to `COc1ccccc1N=c1scc(-c2ccccc2)n1CCO`, the inhibition is 1.29% (inactive). With `CCOCCCNC(=O)C1CCC(=O)N1C1CCCCC1` (centres undefined), the inhibition is -0.7% (inactive).

For `FC(F)(F)c1cccc(Nc2nccn3c(-c4ccc(N5CCOCC5)cc4)cnc23)c1`, the inhibition is 9.67% (inactive). As to `NC(=O)C1(N2CCCCC2)CCN(C(=O)Nc2ccc(Cl)cc2)CC1`, the inhibition was 3.68% (inactive).

Take `COc1cccc(-n2c(SCC(=O)Nc3cccc(O)c3)nnc2-c2ccncc2)c1`: the inhibition is 1.48% (inactive). Under `Clc1ccccc1OCc1nn2c(Cc3ccccc3)nnc2s1` stands -7.7% (inactive); under `Nc1c(C(=O)OCC(=O)NCc2ccc3c(c2)OCO3)[nH]c(=O)[nH]c1=O`, -6.24% (inactive).

In the case of `Cc1cc(C)n(CCc2nc(-c3ccc(Cl)cc3)cs2)n1`, the inhibition was -9.3% (inactive). Under `Cc1cccc(C(=O)Oc2ccc(/C=C3/SC(=Nc4ccccc4Cl)NC3=O)cc2)c1` stands 0.81% (inactive). For `Cc1cc2nc3[nH]c4ccccc4c3nc2cc1C`, the inhibition was -33% (inactive).

In the case of `O=C1N=c2ccccc2=C1c1[nH]c(=S)n(-c2ccccc2)c1O`, the inhibition is -4.63% (inactive). On to `COC(=O)CSc1nnc(-c2cccc(OC)c2)n1C`, for which the inhibition was 8.2% (inactive). Consider `O=C1CN(C(=O)CCl)c2ccccc2N1`, for which the inhibition was 14.1% (inactive). Under `COC(=O)COc1ccc(NC(=O)COc2ccccc2)cc1` stands 0.58% (inactive); under `C=CCNC(=O)C1CCCN1S(=O)(=O)c1ccc(Cl)cc1` (centres undefined), 57.2% (active). Regarding `CC1=C(C(=O)Nc2cc(Cl)ccc2C(=O)O)SCCO1`, the inhibition was 5.44% (inactive). Under `CCOc1cc(C(=O)OCc2cc(C(C)=O)ccc2OC)cc(OCC)c1OCC` stands -5.65% (inactive). Under `CC(C)c1ccc(OCC(O)CN2CCN(c3ccccn3)CC2)cc1` (centres undefined) stands -5.32% (inactive).

On to `COc1ccc(-c2nc3ncnc(NCc4ccccc4)c3[nH]2)cn1`, for which the inhibition was 45% (active). Under `Cc1ccc(Nc2nc3nonc3nc2Nc2ccccc2F)cc1` stands 69.4% (active). For the compound `O=C1Nc2cc(C(=O)N3CCN(c4ccccn4)CC3)ccc2Nc2ccccc21`, the inhibition was 11.1% (inactive).

On to `N/C(=N/OC(=O)c1ccccc1I)c1nonc1N`, for which the inhibition was -2.53% (inactive). In the case of `c1ccc(Oc2ccc(-c3cnn4c(NCCCN5CCOCC5)ccnc34)cc2)cc1`, the inhibition is 42% (active). For `O=C(NCc1cccnc1)C1CCCN(S(=O)(=O)c2ccc3[nH]c(=O)ccc3c2)C1` (centres undefined), the inhibition is 6.17% (inactive).

As for `Cc1cccc(C2c3[nH]c4ccccc4c3CCN2C(=O)Cn2nc(C)nc2C)n1` (centres undefined), the inhibition is -0.52% (inactive).

For the compound `CC(C)N(CC(=O)N1c2ccccc2CC1C)Cc1ccccc1` (centres undefined), the inhibition is -1.32% (inactive). `Cc1ccc(C(=O)Nc2ncc(Cc3ccc(Cl)cc3)s2)o1`: the inhibition was -24.8% (inactive). In the case of `O=C(c1cc(Cl)ccc1Cl)N1CCN(c2ccc(F)cc2)CC1`, the inhibition was 10.3% (inactive). With `COC(=O)N1CCC(C(=O)N(C)C(c2ccc(F)cc2)c2ccccn2)CC1` (centres undefined), the inhibition is 11.1% (inactive). For the compound `COc1ccc(CCNc2nc3ccc(C)cc3n3cnnc23)cc1OC`, the inhibition is -9.92% (inactive). As to `C=CCN(CC=C)C(=O)CSc1nnc2c3ccccc3n(C)c2n1`, the inhibition is -18.1% (inactive). Regarding `COc1ccc(CNCc2c(C(=O)O)[nH]c3ccccc23)cc1`, the inhibition is -5.51% (inactive). Turning to `Cc1ccc2cc(CN(CCCO)S(=O)(=O)c3ccccc3[N+](=O)[O-])c(=O)[nH]c2c1`, the inhibition was -39.4% (inactive). On to `CCOc1ccc(C(=O)CCC(=O)OCC(=O)c2ccc3c(c2)OCCO3)cc1`, for which the inhibition is 5.42% (inactive). On to `O=C(CCCn1nnc(-c2ccccc2F)n1)c1ccc(O)cc1`, for which the inhibition was -5.05% (inactive). `COc1ccc(-c2nc(NCCO)c3ncn(-c4ccsc4)c3n2)cn1`: the inhibition is 41.7% (active).

Regarding `Cc1ccc(N2CCN(c3ncnc4c3cnn4-c3ccccc3)CC2C)cc1` (centres undefined), the inhibition is 9.96% (inactive). For `Cc1ccc2c(c1)-c1c(cnn1CC(=O)NCCCN1CCCCCC1)CO2`, the inhibition is 4.66% (inactive).
